Screens from PubChem BioAssay.
Shown are actives, neighbours in structure and some others; about 28% of the full set was active somewhere.
CYP2C9 act: increases human cytochrome P450 2C9 activity. P11712. recombinant CYP2C9, luciferin-H conversion, luminescence; stronger effect = higher value; factor 1 = untreated enzyme, 0 = blocked. activation factor at 5 µM. hit rate 1.4% among 96,000;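 active = activation factor of 2 or more for CYP2C9 at a 5 µM dose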;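 note: 0 = sulfaphenazole-blocked wells and 1 = vehicle-only wells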
CYP2C9 inhib: inhibitors of human CYP2C9 | P11712 | hit rate 20% among 96,000 | CYP2C9 Supersomes, luciferin-H conversion, luminescence | inhibition, % at 5 µM;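 active = blocking of liver enzyme CYP2C9 beyond about 50% at 5 µM, limit read from the data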
Plk1 PBD FP: blocks phosphopeptide binding to human Plk1 polo box domain; P53350; Plk1 PBD phosphopeptide binding, fluorescence polarization; inhibition, %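 (tested at about 20 µM)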; hit rate 0.13% among 97,000; AID 693; in the data active = inhibition above about 34%, passing the limit was not always enough
CYP2C19 inh: blocks human cytochrome P450 2C19. P33261. CYP2C19 Supersomes, luciferin-H EGE luminescence, 30 min. inhibition, % at 5 µM. hit rate 21% among 96,000. AID 778;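 active = CYP2C19 inhibition above a set limit at 5 µM in the primary screen, cut at about 50% in these data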;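 note: plate controls were negative control wells for no effect and 2.5 mM tranylcypromine positive control for full effect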
Target sequence (P33261 whole entry, looked up): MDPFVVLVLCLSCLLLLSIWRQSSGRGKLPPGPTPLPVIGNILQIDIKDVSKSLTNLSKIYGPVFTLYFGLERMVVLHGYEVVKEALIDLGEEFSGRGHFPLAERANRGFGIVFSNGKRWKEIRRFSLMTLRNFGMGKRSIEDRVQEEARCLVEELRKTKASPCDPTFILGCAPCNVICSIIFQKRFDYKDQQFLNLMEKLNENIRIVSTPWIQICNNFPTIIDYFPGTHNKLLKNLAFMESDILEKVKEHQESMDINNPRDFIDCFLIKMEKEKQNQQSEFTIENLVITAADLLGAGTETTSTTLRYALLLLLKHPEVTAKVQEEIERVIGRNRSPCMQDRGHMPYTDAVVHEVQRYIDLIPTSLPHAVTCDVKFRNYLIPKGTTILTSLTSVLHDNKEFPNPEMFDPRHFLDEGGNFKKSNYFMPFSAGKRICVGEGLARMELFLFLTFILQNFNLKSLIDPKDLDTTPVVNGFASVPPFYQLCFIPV
PLK1 inh: inhibitors of human PLK1 kinase. recombinant PLK1 kinase, TR-FRET peptide phosphorylation. inhibition, % at 10 µM. hit rate 0.53% among 97,000. AID 619;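 active = inhibition of 50% or more in the single-concentration screen; inactive = inhibition below 50%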;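 note: 0% = DMSO max control and 100% = H-89 dihydrochloride min control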
CYP2C19 activ: activators of human cytochrome P450 2C19 | P33261 | recombinant CYP2C19, luciferin-H EGE luminescence; stronger effect = higher value; 0 = fully inhibited enzyme, 1 = untreated enzyme | activation factor at 5 µM | 96,000 tested, under 10 active | AID 1025;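 active = activation factor of at least 2 at 5 µM in the primary screen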;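 note: 0 = wells with 2.5 mM tranylcypromine and 1 = vehicle-only wells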
The depositor's hits bear a star; / = not tested or not shown.

SMILES | CYP2C9 act | CYP2C9 inhib | Plk1 PBD FP | CYP2C19 inh | PLK1 inh | CYP2C19 activ
Cc1nn(-c2ccccc2)c(Oc2ccc(F)cc2)c1/C=N/n1cnnc1 | 0.4 | 60* | 17 | 56* | -2 | 0.4
Cc1c(/C=C(\C#N)c2nn(-c3ccccc3)c(N)c2C#N)c2ccccc2n1Cc1ccc(F)cc1 | 0.8 | 16 | -20 | 1 | -13 | 1
Cc1ccc(C)n1-c1ncn[nH]1 | 1 | -2 | 19 | 8 | -3 | 0.9
O=C(/C=C/N1CCOCC1)c1cc2ccccc2o1 | 0.2 | 77* | -18 | 9 | 1 | 0.9
COc1cc(-c2cn(S(=O)(=O)c3cccc4nsnc34)nc2N)cc(OC)c1OC | 0.1 | 88* | 17 | 96* | -6 | 0
COc1ccc(N2CCN(CC(O)COc3ccc4c(c3)CCC4)CC2)cc1 (stereo not given) | 1.2 | -21 | -30 | 58* | -1 | 0.4
Cc1ccc(S(=O)(=O)CC2CSc3nc4ccccc4n32)cc1 (stereo not given) | 0.5 | 54* | -30 | 68* | -14 | 0.3
CC1CCc2nn(CC(=O)Nc3c(F)cc(F)cc3Br)cc2C1 (stereo not given) | 0.4 | 62* | -1 | 43 | -10 | 0.6
Nc1nnc(Cc2ccc(Cl)c(Cl)c2)s1 | 0.9 | 8 | -11 | 58* | -6 | 0.4
CCC(=O)Oc1ccc(-c2nc(-c3cccnc3)no2)cc1 | 0.3 | 70* | -16 | 68* | -9 | 0.3
c1ccc(OCCOCCSc2ncccn2)cc1 | 0.9 | 5 | -23 | 46 | -10 | 0.5
CCN(CC)c1cccc(OC2=NS(=O)(=O)c3ccccc32)c1 | 1.3 | -26 | 4 | 2 | -14 | 1
C=CCn1c(SCC(=O)NCc2ccccc2)nnc1-c1ccccc1O | 0.3 | 74* | 16 | 71* | -16 | 0.3
O=C(CCS(=O)(=O)c1ccc(Br)cc1)NC1CCCC1 | 1.1 | -10 | 12 | 12 | -2 | 0.9
O=C(NNC1=C(C(=O)C(F)(F)F)CCC1)c1cccc(Cl)c1 | 0.1 | 91* | -17 | 26 | -5 | 0.7
O=C(CCCCn1c(=O)c2ccccc2n(CC(=O)NC2CCCC2)c1=O)NC1CCCC1 | 0.4 | 62* | 16 | 18 | -5 | 0.8
COc1cccc(/C=N/n2c(SC)nnc2-c2ccccc2)c1OC | 0.1 | 91* | -9 | 91* | -14 | 0.1
Cc1nc2ccc(NC(=O)N3CCCCC3)cc2s1 | 1 | -3 | -1 | 14 | -5 | 0.9
COc1ccc(CCNC(=O)C2CCN(c3ccc(N4CCOCC4)nn3)CC2)c(OC)c1 | 0.8 | 23 | -5 | 41 | 6 | 0.6
O=C(CN1C(=O)C2C3C=CC(C3)C2C1=O)N1CC=C(c2ccccc2)CC1 (stereo not given) | 1.2 | -16 | -29 | -16 | -22 | 1.2
CN1CCc2c(C#N)c(N3CCCCC3)nc(NCc3ccccc3)c2C1 | 0.3 | 74* | 13 | 33 | -10 | 0.7
Cn1c(SCc2ccccc2)nnc1-c1c[nH]c2ccccc12 | 0.6 | 44 | -10 | 49 | -18 | 0.5
O=[N+]([O-])c1cnccc1Nc1ccc(F)cc1 | / | / | 7 | / | -3 | /
Cc1ccc(-n2nnnc2SCC(=O)NNC(=O)c2ccco2)cc1C | 2* | -95 | 7 | -2 | -5 | 1
CCSC(C)CC1C/C(=N/O)c2c(CC)noc2C1 (stereo not given) | 0.1 | 94* | / | 90* | / | 0.1
SMILES | CYP2C9 act | CYP2C9 inhib | Plk1 PBD FP | CYP2C19 inh | PLK1 inh | CYP2C19 activ
c1coc(Cn2c(SCc3nc4ccccc4[nH]3)nnc2-c2cccs2)c1 | 0.1 | 92* | 12 | 98* | -12 | 0
O=C(NC(=S)Nc1ccc2[nH]ncc2c1)c1ccccc1 | 0 | 95* | -18 | 99* | 24 | 0
O=C(COC(=O)c1ccco1)NCc1ccco1 | 1.2 | -18 | -4 | 0 | -5 | 1
COc1ccc(-c2oc3ncn4nc(Cc5ccccc5)nc4c3c2-c2ccc(OC)cc2)cc1 | 0.7 | 34 | -10 | 16 | -13 | 0.8
N#Cc1c(NC2CCCCC2)nc(-c2ccco2)c2c1CCCC2 | 0.8 | 20 | -12 | 1 | -8 | 1
CCCCOC(=O)Nc1ccc(S(=O)(=O)Nc2nc(C)cc(C)n2)cc1 | 0.6 | 41 | 7 | 1 | -11 | 1
CC1=C(C(=O)Nc2cc(-c3cccc(F)c3)[nH]n2)C2(CCCCC2)OC1=O | 0.2 | 83* | / | 52* | / | 0.5
Cc1ccc(CSCC(=O)N2CCOCC2)cc1 | 1.2 | -15 | -10 | 75* | 2 | 0.3
